BRCA1 expr up: activators of BRCA1 expression. MCF7-BRCA1-FFLuc reporter, luminescence, 48 h; response scale: scaled: vehicle 0%, 10 µM genistein 100%. Potency, µM (highest dose often 46.1 µM), for inactives: at the highest dose activation, actives largely listed as activators. 380,000 compounds, 1.1% hits. AID 624202; further: potency means the concentration at half of the fitted maximal effect; nearly all actives have a fitted effect of over 80% in size
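Reporter cells (MCF7, BRCA1 promoter-firefly luciferase) received library compounds across a concentration series for 48 h. End-point luminescence was measured and concentration-effect curves derived after normalization.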
ASM inhibitor: blocks human secretory acid sphingomyelinase; 340,000 compounds, 0.006% hits; P17405; Potency, µM (titrated, usually from 57.5 µM), inactives show at the top dose activity change, negative = inhibition, hits mostly inhibitors; AID 504937; placental ASM, HMU-PC fluorogenic substrate, 60 min; further: potency means the concentration at half of the fitted maximal effect
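HMU-PC0 cleavage (9 uM final) by human placental ASM, 60 min at 37 °C following 10 min compound exposure at RT; stopped at pH 10, fluorescence Ex 386/Em 447 nm.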
TSHR antagonist: blocks TSH signaling through the human TSH receptor | 330,000 compounds, 0.2% hits | activity change, negative = inhibition, % at 11.5 µM | P16473 | TSHR-expressing cells, TSH-stimulated cAMP HTRF, 2 h; stronger effect = lower value;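 active means activity change below a set negative limit, meaning inhibition stronger than a set level, cut at about -70% in these data; inconclusive means activity change between two set negative limits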; further: on the % scale 0 is the no-effect control and ±100 the full control effect
Target sequence (P16473 whole entry, looked up): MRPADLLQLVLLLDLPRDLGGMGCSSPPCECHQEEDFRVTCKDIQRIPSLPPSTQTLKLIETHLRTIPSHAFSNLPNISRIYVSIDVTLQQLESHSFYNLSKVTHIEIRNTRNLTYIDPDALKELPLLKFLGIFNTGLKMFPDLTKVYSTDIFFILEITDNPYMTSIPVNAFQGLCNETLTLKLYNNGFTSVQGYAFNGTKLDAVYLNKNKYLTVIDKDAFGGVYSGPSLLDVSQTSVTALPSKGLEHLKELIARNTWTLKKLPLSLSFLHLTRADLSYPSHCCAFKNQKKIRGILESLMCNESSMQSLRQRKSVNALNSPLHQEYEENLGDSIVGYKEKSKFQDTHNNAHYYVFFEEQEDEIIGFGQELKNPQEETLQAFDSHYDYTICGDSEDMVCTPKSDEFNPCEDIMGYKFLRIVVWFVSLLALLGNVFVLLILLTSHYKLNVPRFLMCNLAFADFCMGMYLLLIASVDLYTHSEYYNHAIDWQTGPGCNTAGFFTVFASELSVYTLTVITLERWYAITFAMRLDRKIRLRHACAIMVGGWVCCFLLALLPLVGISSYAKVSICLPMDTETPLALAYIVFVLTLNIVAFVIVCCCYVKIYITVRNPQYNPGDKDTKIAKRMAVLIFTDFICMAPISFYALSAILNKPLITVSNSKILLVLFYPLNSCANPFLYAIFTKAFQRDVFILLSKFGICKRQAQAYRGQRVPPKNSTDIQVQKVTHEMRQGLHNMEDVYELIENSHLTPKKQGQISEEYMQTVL
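Freshly harvested TSHR cells receive pin-tooled compound, then EC80 TSH at 4nM final. After 2 hours at 37 deg C, antibody in lysis buffer and cAMP-d2 are added; 30 minutes at ambient temperature precede the HTRF read.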
TSG101-PTAP inh: blocks PTAP/TSG101 interaction to inhibit HIV-1 budding. Q99816. AID 493005. Fluorescence polarization, FITC-PTAP peptide / Tsg101 binding. 340,000 tested, under 10 active. Potency, µM (highest dose often 115 µM), without a hit: top-dose activity change, negative = inhibition, usual class: inhibitors; active means well fitted inhibition curve with a large enough effect in the main read-out, with a control signal flat, not every such curve was filed as active; inconclusive means small, poorly fitted or top-dose-only effect, or effect the other way, or a change in a side signal; inactive means no such curve, though single readings can be large or run the other way; further: potency means the concentration at half of the fitted maximal effect; % of control where 0% means no effect
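Compounds were pin-transferred onto Tsg101 binding domain (10 uM final) in HEPES pH 7.5 buffer, then FITC-PTAP peptide was added at 50 nM final. After 20 min at RT, polarization reported peptide displacement across a qHTS concentration series.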
Anesthetic bind: binds horse apoferritin like a general anesthetic. P02791. apoferritin/1-aminoanthracene competitive binding, fluorescence. Potency, µM (titrated, usually from 77.5 µM), without a hit: at the highest dose activity change, negative = displacement, most hits filed as inhibitors. 350,000 compounds, 0.074% hits; further: potency means the concentration at half of the fitted maximal effect; on the % scale 0 is the no-effect control and ±100 the full control effect; nearly all actives have a fitted effect of over 20% in size
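In PBS, apoferritin at 10 uM is loaded with 1-AMA from a 50% saturated solution. After 10 min of compound exposure at ambient temperature, reduced 535 nm fluorescence indicates probe displacement.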
The depositor's hits bear a star; [ ] = remark or other dose. This is a sample that favours compounds with a hit; in the whole collection about 1.2% have one here. Unless noted, the call rests on the fitted dose curve; in most records, active means well fitted curve in the direction sought with a large enough effect; inconclusive means small, poorly fitted or top-dose-only effect, or another doubt; inactive means no such curve, though single readings can be large; an effect the other way counts as inactive or inconclusive.

N#C/C(C(=O)Oc1ccccc1)=C1\C=CC=CN1 was read as BRCA1 expr up 3.2µM*, ASM inhibitor 0%, TSHR antagonist 1, TSG101-PTAP inh 1% and Anesthetic bind -3%.
`CC(CN1CCOCC1)OC(=O)c1ccc2c(c1)OCCO2` (stereo not given) gave BRCA1 expr up 7.9µM*, ASM inhibitor -1%, TSHR antagonist 28, TSG101-PTAP inh -4% and Anesthetic bind -11%.
For CCSC[C@H](NC(=O)[C@H](C)NC(=O)[C@@H](N)Cc1ccc(O)cc1)C(=O)N[C@@H](CC(=O)O)C(=O)N[C@H](C(=O)N[C@@H](C)C(=O)N[C@H](C(=O)N[C@@H](CSCC)C(=O)N[C@H](C(=O)N[C@H](C(=O)N[C@@H](Cc1cnc[nH]1)C(=O)N[C@@H](CCCNC(=N)N)C(=O)N[C@@H](CC(C)C)C(=O)N[C@@H](C)C(=O)NCC(=O)N[C@@H](CC(C)C)C(=O)N[C@@H](CC(C)C)C(=O)N[C@@H](CO)C(=O)N[C@@H](CCCNC(=N)N)C(=O)N[C@@H](CO)C(=O)NCC(=O)NCC(=O)N[C@H](C(=O)N[C@H](C(=O)N[C@@H](CCCCN)C(=O)N[C@@H](CC(N)=O)C(=O)N[C@@H](CC(N)=O)C(=O)N[C@@H](Cc1ccccc1)C(=O)N[C@H](C(=O)N1CCC[C@H]1C(=O)N[C@H](C(=O)N[C@@H](CC(N)=O)C(=O)N[C@H](C(=O)NCC(=O)N[C@@H](CO)C(=O)N[C@@H](CCCCN)C(=O)N[C@@H](C)C(=O)N[C@@H](Cc1ccccc1)C(N)=O)C(C)C)[C@@H](C)O)C(C)C)C(C)C)C(C)C)[C@@H](C)O)C(C)C)[C@@H](C)O)[C@@H](C)O the results were Anesthetic bind -11%.
CC(=O)NC(c1ccco1)c1cc(Cl)c2ccc(N(C)C)nc2c1O (stereo not given) was read as TSHR antagonist 29.
CNc1ccc(C=C2C=CC=C2)cc1 was read as BRCA1 expr up 0%.
`O=C(Cn1cc2c(n1)CCCCC2)NC1CCCCCC1` gave BRCA1 expr up 8.9µM*, ASM inhibitor -5%, TSHR antagonist 6, TSG101-PTAP inh -3% and Anesthetic bind 0%.
For CCCc1nc2c3ccccc3ccn2c1Cc1ccccc1 the results were BRCA1 expr up 11µM*.
CC(C)Oc1ccc(C(=O)NC2=NCCS2)cc1 was read as BRCA1 expr up inconclusive, ASM inhibitor 2%, TSHR antagonist 2, TSG101-PTAP inh -1% and Anesthetic bind -6%.
CC1CCCCN1C(=O)COC(=O)c1n[nH]c2ccccc12 (stereo not given) was read as BRCA1 expr up 10µM*, ASM inhibitor -2%, TSHR antagonist -9, TSG101-PTAP inh 0% and Anesthetic bind inconclusive.
For OC1(c2ccc(Cl)c(C(F)(F)F)c2)CCN(CCCC(c2ccc(F)cc2)c2ccc(F)cc2)CC1 the results were Anesthetic bind 4%.
Screening O=C(Nc1nc(-c2ccccc2)cs1)C1CCCN(S(=O)(=O)c2cccc([N+](=O)[O-])c2)C1 (stereo not given) returned BRCA1 expr up -44%, ASM inhibitor -4%, TSHR antagonist -19, TSG101-PTAP inh -3% and Anesthetic bind -10%.
For COc1cccc(/C(C)=N/NC(=O)c2ccc(N(C)C)cc2)c1 the results were BRCA1 expr up 4.5µM*, ASM inhibitor -1%, TSHR antagonist 26, TSG101-PTAP inh 1% and Anesthetic bind -23%.
For Cc1cc(C(=O)NCc2cccs2)no1 the results were BRCA1 expr up 1%, ASM inhibitor 0%, TSHR antagonist 4, TSG101-PTAP inh -2% and Anesthetic bind inconclusive.
`CC(=O)c1ccc(NC(=O)c2cnn3c2NC(=C2CC2)C=C3C(F)F)cc1` gave BRCA1 expr up 19%.
Screening C/C(=N/OC(=O)C1CC1)c1cc(-c2ccc(Cl)cc2)no1 returned BRCA1 expr up 4µM*, ASM inhibitor -4%, TSHR antagonist -12, TSG101-PTAP inh 2% and Anesthetic bind -6%.
CCn1c(SCC(O)c2ccccc2)nnc1-c1ccccc1 (stereo not given) was read as BRCA1 expr up 11µM*, ASM inhibitor -1%, TSHR antagonist -4, TSG101-PTAP inh 0% and Anesthetic bind 6%.
CCCC[C@@H](C=O)NC(=O)[C@H](CC(C)C)NC(=O)OCc1ccccc1 was read as Anesthetic bind -13%.
`O=C(NCCSC1CCCCC1)c1ccccc1` gave BRCA1 expr up inconclusive, ASM inhibitor 1%, TSHR antagonist -9, TSG101-PTAP inh -8% and Anesthetic bind inconclusive.
Screening O=C(Nc1ccc2c(c1)OCO2)Nc1ccc(F)cc1F returned BRCA1 expr up 3.2µM*, ASM inhibitor -1%, TSHR antagonist 12, TSG101-PTAP inh 16% and Anesthetic bind 0%.
For COc1ccc(/C(N)=N/OC(=O)CSc2ccccc2)cc1 the results were BRCA1 expr up inconclusive, ASM inhibitor 0%, TSHR antagonist -12, TSG101-PTAP inh 1% and Anesthetic bind 7%.
COc1ccc(-c2csc(-c3cccnc3)n2)cc1C was read as BRCA1 expr up 13µM*, ASM inhibitor 1%, TSHR antagonist -6, TSG101-PTAP inh -2% and Anesthetic bind -16%.
Screening COc1ccc(Cc2nnc(-c3ccccc3)o2)cc1 returned BRCA1 expr up 13µM*, ASM inhibitor 1%, TSHR antagonist -5, TSG101-PTAP inh -4% and Anesthetic bind -7%.
For CC(C)c1ccc(NC(=O)c2cc3c([nH]c2=O)CC(C)(C)CC3=O)cc1 the results were BRCA1 expr up 16%.
Screening Nc1ncnc2c1ncn2[C@H]1O[C@@H](CSCC[C@@H](N)C(=O)O)[C@H](O)[C@@H]1O returned Anesthetic bind 2%.
Screening COc1ccc2c(CN(C)Cc3ccccc3)cc(=O)oc2c1 returned BRCA1 expr up 5µM*.
CC(=O)c1cccc(OCc2cc(C(=O)N(C)CCc3cnn(C)c3)no2)c1 was read as BRCA1 expr up 46%, ASM inhibitor 0%, TSHR antagonist 2, TSG101-PTAP inh -4% and Anesthetic bind -9%.
`COc1cc(OC)c2c(=O)cc(-c3ccccc3)oc2c1` gave BRCA1 expr up 7.9µM*, ASM inhibitor 7%, TSHR antagonist -1, TSG101-PTAP inh 1% and Anesthetic bind -13%.
For CNc1ccc(/C=C2\C=Cc3ccccc32)cc1I the results were BRCA1 expr up -23%.
CCCNC(=O)[C@H]1O[C@@H]1C(=O)N[C@H](C(=O)N1CCC[C@H]1C(=O)OC)[C@@H](C)CC was read as Anesthetic bind 1%.
For CNc1ccc(C=O)cc1I the results were BRCA1 expr up -3%.
COc1cc(N(C)C)c(OC)cc1/C=C1\Cc2ccccc2C1=O was read as BRCA1 expr up -25%.
Screening Cc1cc(C)cc(NC(=O)Nc2ccc3c(c2)CCC3)c1 returned BRCA1 expr up 52%, ASM inhibitor -3%, TSHR antagonist -10, TSG101-PTAP inh -2% and Anesthetic bind -8%.
`Cc1ccc2[nH]c(SCC(=O)N3CCOCC3)nc2c1C` gave BRCA1 expr up 8.9µM*, ASM inhibitor -2%, TSHR antagonist 5, TSG101-PTAP inh -5% and Anesthetic bind -12%.
Screening CCOc1ccc(N=C(/C(C(=O)C(=O)N2CCOCC2)=C(/O)c2ccccc2)c2ccccc2)cc1 returned BRCA1 expr up 11µM*, ASM inhibitor -17%, TSHR antagonist 0, TSG101-PTAP inh -7% and Anesthetic bind 3%.
Screening COc1cc(NS(=O)(=O)c2ccc(C)cc2C)cc(OC)c1OC returned BRCA1 expr up -83%, ASM inhibitor -1%, TSHR antagonist -87*, TSG101-PTAP inh -4% and Anesthetic bind -22%.
